In PubChem BioAssay (Tox21) one finds activity change, negative = cytotoxicity and Potency data, which are given here for 40 compounds.

Molecules are shown by their SMILES. Records with an inconclusive call do not appear. Entries that show only a call come without a potency. The source made the active and inactive calls. Calls follow the shape of the dose curve; as a rule, active = well fitted cell-killing curve with a large enough effect in the repeat runs; inconclusive = weak or mixed curves, or effect the other way; inactive = flat fitted curve, though single readings scatter.
Potency is read from the fitted curve at half-maximal effect.

The nature of this assay: qHTS RealTime-Glo MT Cell Viability Assay in HEK293 cells - 16 hour (AID 1224872). Also: nearly all actives have a fitted effect of over 50% in size. As to activity change, negative = cytotoxicity: top concentration of the series differs between compounds. Conditions: RealTime-Glo luminescence; series mostly up to 76.8 µM. From the text: National Center for Advancing Translational Sciences [NCATS]
NIH Chemical Genomics Center [NCGC]
U.S. Environmental Protection Agency [EPA]
National Institutes of Environmental Health Sciences [NIEHS]
National Toxicology Program [NTP]
U.S. Food and Drug Administration [FDA]
Measure of cell viability is critical in the cell-base assay. Analysis of cell viability is necessary for the characterization of cell responses to cytotoxic drugs and environmental stress. A RealTime-Glo MT Cell Viability Assay to monitor cell viability in real time of continues cell culture during 40 hours of compound treatment was used to screen Tox21 10K library compounds in Hek293 cells. The RealTime-Glo MT Cell Viability Assay is a nonlytic, homogeneous, bioluminescent method to measure cell viability in real time using a simple, plate-based method. The assay involves adding NanoLuc luciferase and a cell-permeant prosubstrate to cells in culture. Viable cells reduce the proprietary prosubstrate to generate a substrate for NanoLuc luciferase. This substrate diffuses from cells into the surrounding culture medium, where it is rapidly used by the NanoLuc Enzyme to produce a luminescent signal. The signal correlates with the number of viable cells, making the assay well suited for cytotoxicity studies.
Tox21 Assay Protocol Summary:
The mixture of Hek293 cell suspension and reagents were dispensed at 600cells/6 ul/well in 1536-well tissue culture treated black solid bottom plates using a Multidrop dispenser. After the assay plates were incubated at a 37 C/5% CO2 incubator for 5 hours, 23 nL of compounds dissolved in DMSO, positive and negative controls was transferred to the assay plate by a pintool work station. The plates were incubated at 37 C for 40 hours. The luminescence intensity were measured at 0h, 8h, 16h, 24h, 32h and 40h time points using ViewLux plate reader during compound treatment.
For orientation: qHTS replaces the single test concentration by a dilution series.
On to `Brc1c2ccccc2c(Br)c2ccccc12`, for which the activity change, negative = cytotoxicity is 0.583% [at 6.97 µM] (inactive).
Consider `CCC(Cl)CCC(Cl)C(Cl)CC(Cl)C(Cl)C(Cl)CCl` (stereo not given), for which the Potency result was “inactive”.
For the compound `Cc1cc(C(=O)O)ccc1[N+](=O)[O-]`, the Potency entry was “inactive”.
`Cc1ccc(N=Nc2c(O)c(C(=O)O)cc3ccccc23)c(S(=O)(=O)O)c1`: the Potency result was “inactive”.
For `CCc1c(C(=O)NN2CCCCC2)nn(-c2ccc(Cl)cc2Cl)c1-c1ccc(Br)cc1`, the Potency entry is “inactive”.
Take `COc1cccc(N(C)C(=S)Oc2ccc3c(c2)CCCC3)n1`: the Potency entry was “inactive”.
On the same count and under the same terms, for `COS(=O)(=O)C(F)(F)F` the value was “inactive”; for `CC(C)(CO)[N+](=O)[O-]`, “inactive”.
For the compound `Cc1[nH]c(C)c(Cl)c(=O)c1Cl`, the activity change, negative = cytotoxicity is -23.6% [at 15.8 µM] (inactive).
In the case of `CN(C)CCN(Cc1ccccc1)c1ccccn1`, the Potency entry was “inactive”.
Regarding `C[C@@H](c1ncncc1F)C(O)(Cn1cncn1)c1ccc(F)cc1F` (stereo not given in full), the Potency entry is “inactive”.
Regarding `CC(C)(C)Cl`, the Potency result is “inactive”.
Consider `Cc1ccc(C(C)OC(=O)C2(C)CCC(C(=O)O)C2(C)C)cc1` (stereo not given), for which the Potency entry was “inactive”.
On the same count and under the same terms, next, `Cc1cccc(C)c1OCC(=O)N[C@@H](Cc1ccccc1)[C@@H](O)C[C@H](Cc1ccccc1)NC(=O)[C@H](C(C)C)N1CCCNC1=O`: 23.9 µM (active); `C[C@@H]1C[C@H]2O[C@@]3(O[C@@H]2C(C)(C)O)[C@H](O)[C@@]2(C)[C@@H]4CC[C@H]5C(C)(C)[C@@H](O[C@@H]6OC[C@@H](O)[C@H](O)[C@H]6O)CC[C@@]56C[C@@]46CC[C@]2(C)[C@@H]13`: “inactive”.
For `OCCN1CCN(CCCN2c3ccccc3C=Cc3ccccc32)CC1`, the Potency result is “inactive”.
Consider `CCCCC`, for which the Potency result is “inactive”.
Turning to `CC(C)Nc1ccc(NC(C)C)c2c1C(=O)c1ccccc1C2=O`, the Potency entry is “inactive”.
`O=C1C(O)=C(O)C(=O)C(O)=C1O`: the Potency result is “inactive”.
For the compound `CCOC(=O)C(O)c1ccccc1` (stereo not given), the Potency entry was “inactive”.
Same read-out and setting: for `CNC(=O)CN(CCN(CCN(CC(=O)[O-])CC(=O)NC)CC(=O)[O-])CC(=O)[O-].O.[Gd+3]` the value was “inactive”; for `CC(=O)OC[C@H]1O[C@@H](n2ncc(=O)[nH]c2=O)[C@H](OC(C)=O)[C@@H]1OC(C)=O`, “inactive”; for `CC(C)(C)OCC1CO1` (stereo not given), “inactive”.
Consider `CCC(C)c1cc(C(C)(C)C)c(O)c(C(C)(C)C)c1` (stereo not given), for which the Potency result is “inactive”.
In the case of `COc1cc2c(cc1OC)C(C(C(=O)N(CCc1ccc(OC)c(OC)c1OC)CCc1ccc(OC)c(OC)c1OC)c1ccccc1)=NCC2` (stereo not given), the Potency was 3.01 µM (active).
For `COCC(C)OC(C)=O` (stereo not given), the Potency result is “inactive”.
Turning to `CC(=O)NO`, the Potency entry is “inactive”.
As for `Cc1ncc(CO)c(C=O)c1O`, the Potency result was “inactive”.
Still for that read-out and setting: for `CCC(CC)Nc1ccc(C)c(C)c1` the value was “inactive”; for `CC(C)O.CC(C)O.CCOC(=O)/C=C(\C)O.CCOC(=O)/C=C(\C)O.[Ti]`, “inactive”.
`C[N+](C)(C)CCOC(=O)CCC(=O)OCC[N+](C)(C)C`: the Potency result was “inactive”.
On the same count and under the same terms, for `Cc1cccc(C)c1NC(=O)CN(CC(=O)O)CC(=O)O` the value was “inactive”.
For `CCCCCCCN`, the Potency result is “inactive”.
On to `Cc1ccccc1S(=O)(=O)O`, for which the Potency result is “inactive”.
Turning to `C=CC(=O)OCCOCCOCCOCCOC(=O)C=C`, the Potency is 43.2 µM (active).
Turning to `Nc1cccc(S(=O)(=O)c2cccc(N)c2)c1`, the Potency entry was “inactive”.
With `CCCCc1ncc(/C=C(\Cc2cccs2)C(=O)O)n1Cc1ccc(C(=O)O)cc1`, the Potency result was “inactive”.
For `O=C(O)C1(C(=O)Nc2ccc(Cl)cc2Cl)CC1`, the Potency entry is “inactive”.
`CCCCCCCCCOS(=O)(=O)O`: the Potency entry is “inactive”.
Turning to `C=C1[C@H]2CC[C@@H]3[C@H]2C(C)(C)CCC[C@]13C`, the Potency result was “inactive”.
